A selection: hits, their analogues and other compounds. The true share with any hit is near 0.9%.
A488 fluor = compound fluoresces in the A488 spectral region; max dye equivalency, M; compound autofluorescence, A488 spectral region, dye equivalency; Compound Type: qHTS ECL - MLSMR; AID 591; 59,000 tested, 0.1% active
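Compound autofluorescence was read in 100 mM Tris pH 8.0 after 15 min at room temperature, ex 480 nm/em 540 nm. Intensities were converted to A488 dye-equivalent concentration using an on-plate six-point A488 standard curve.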
Fluorescein fluor = compound fluoresces in the fluorescein spectral region. 59,000 tested, 0.91% active. Compound autofluorescence, 480/540 nm, fluorescein-equivalent; stronger effect = higher value. max fluorescein-equivalent concentration, M; in the data active = max fluorescein-equivalent concentration above about 10 nM; inconclusive = between about 1.1 nM and that limit
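Each compound is tested across a concentration series in 100 mM Tris buffer at pH 8.0. After 15 min at room temperature, plates are imaged with 480 nm excitation and 540 nm emission filters, and intensities are converted to fluorescein-equivalent values.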
Rhodamine autofl = compound fluoresces in the rhodamine spectral region; AID 594; max dye-equivalent concentration, M; Rhodamine-region fluorescence, 547/598 nm, Tris buffer; stronger effect = higher value; 59,000 tested, 0.05% active; in the data active = max dye-equivalent concentration above about 11 nM; inconclusive = between about 1.1 nM and that limit
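Compounds in 100 mM Tris buffer, pH 8.0, were incubated 15 min at room temperature, then read at 547 nm excitation and 598 nm emission. Fluorescence was normalized against a per-plate six-point rhodamine standard curve as dye-equivalent concentration.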
TexasRed autofl = compound fluoresces in the Texas Red spectral region; Compound fluorescence, Texas Red channel, 547/618 nm; stronger effect = higher value; max dye-equivalent concentration, M; 59,000 tested, 0.06% active; AID 587; in the data active = max dye-equivalent concentration above about 10 nM; inconclusive = between about 1.1 nM and that limit
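Texas Red-region profiling: compounds in 100 mM Tris pH 8.0 were read at 547/618 nm after 15 min at room temperature. Intensities were normalized against a six-point Texas Red standard series to give dye-equivalent concentration.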
Resorufin fluor = compounds fluorescent in resorufin spectral region | Compound fluorescence, resorufin region 547/598 nm, buffer; stronger effect = higher value | max dye-equivalent concentration, M | 59,000 tested, 0.04% active | AID 588
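Compounds in 100 mM Tris buffer, pH 8.0, incubated 15 min at room temperature, then read with 547 nm excitation and 598 nm emission filters. Fluorescence was converted to dye-equivalent concentration using an on-plate six-point resorufin standard curve.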
* hit, by the source's call; i = inactive; ? = inconclusive. Unless noted, the rule behind the calls is not given here.

SMILES | A488 fluor | Fluorescein fluor | Rhodamine autofl | TexasRed autofl | Resorufin fluor
Cc1ccc(C2NC(=O)c3ccccc3N2)s1 (stereo not given) | i | i | i | ? | i
CCC1(C)Cc2c(C#N)c(N)sc(=S)c2CO1 (stereo not given) | i | 1e-08M* | i | i | i
Cc1ccc(-c2cc(-c3nnc(SCC(=O)N(C)CCC#N)n3N)c3ccccc3n2)cc1 | i | 1.1e-08M* | i | i | i
OC[C@@H]1O[C@@H](n2cnc3c(NC4CCCCC4)ncnc32)[C@@H](O)[C@H]1O | i | i | i | ? | i
Cc1ccccc1-n1c(=O)cc(N2CCC3(CC2)OCCO3)[nH]c1=O | i | i | i | i | i
CC(=O)c1c(C)nc2cc(Cl)ccc2c1N | i | i | i | i | i
c1ccc(N2CCN(c3nc4ccccc4n4nnnc34)CC2)cc1 | i | 1.9e-08M* | i | i | i
COc1ccc2cc(C(=O)CCC(=O)O)ccc2c1 | i | i | i | i | i
CC1C2C(c3ccccc3)N(C)C(=O)N(C)C2N(C)C(=O)N1C (stereo not given) | i | 1.5e-08M* | i | i | i
C#C[C@@]1(O)CC[C@H]2[C@H]3CCC4=Cc5oncc5C[C@]4(C)[C@@H]3CC[C@@]21C | i | i | i | i | i
COc1ccc(C(=O)N2CCC3(CC2)CN(c2cccc(-c4ccccc4)c2)C3)cc1 | i | i | i | i | i
COc1ccc2cc3c(N)c(C(=O)NCc4ccco4)sc3nc2c1 | i | 2.4e-08M* | i | i | i
CC1=C(C#N)C(=O)OC(C)(C)C1 | ? | 5e-08M* | i | i | i
CCN1CCC[C@@H]1CNC(=O)c1c(O)c(Cl)cc(Cl)c1OC | i | ? | i | i | i
CCCN1CC=C2C(C#N)=C(N)C(C#N)(C#N)C(c3cccc(OC)c3OC)C2C1 (stereo not given) | ? | 5.3e-08M* | i | i | i
N[C@H](Cc1ccc(O)c(I)c1)C(=O)O | i | i | i | ? | i
O=[N+]([O-])c1cccc(/C=N\Nc2ccc3ccccc3n2)c1O | i | ? | i | i | i
Nc1ccc(C(=O)O)c(O)c1 | i | ? | i | i | i
CC(C)C1=CC2=CC[C@H]3[C@@](C)(CCC[C@]3(C)C(=O)O)[C@@H]2CC1 | i | i | i | i | i
O=C1OCCN1/N=C\c1ccc([N+](=O)[O-])o1 | i | 3.1e-08M* | i | ? | i
c1ccc([C@H](c2cccc3c2ccc2ccccc23)[C@H](c2ccccc2)c2cccc3c2ccc2ccccc23)cc1 | i | ? | i | i | i
Nc1nc(N)c(N=Nc2ccc(C(=O)O)c(O)c2)c(N)n1 | i | 1.4e-08M* | i | i | i
CN1CCc2c(sc3c2C(=O)NC(c2cccs2)N3)C1 (stereo not given) | i | 1.8e-08M* | i | ? | i
CC(=O)OC(C)(C)N=Nc1ccc(Br)cc1 | i | i | i | i | i
CCCn1c(=NC(=O)c2ccncc2)c(C#N)cc2c(=O)n3cccc(C)c3nc21 | i | 1.2e-08M* | i | i | i
O=C(/C=C\c1ccc(O)cc1)c1ccc(O)cc1O | ? | 3.7e-08M* | i | ? | i
COc1ccc(C(=O)N2CCC3(CCCN(c4cccc(-c5ccccc5)c4)C3)CC2)cc1 | i | 1.4e-08M* | i | i | i
